USP28 block – inhibitors of human USP28 deubiquitinase | purified USP28, Ub-rhodamine cleavage fluorescence, 30 min | inhibition, % at 25 µM | 47,000 tested, 3% active | AID 1645857
USP17 inh – blocks human USP17 ubiquitin-rhodamine cleavage; A8MUK1; purified USP17, Ub-rhodamine cleavage fluorescence, 3 h; inhibition, % at 50 µM; 47,000 tested, 6.5% active; AID 1645855
OTUD3 block – inhibitors of human OTUD3 deubiquitinase; 47,000 tested, 0.7% active; AID 1645858; purified OTUD3, Ub-rhodamine fluorescence, 2 h; inhibition, % at 25 µM
USP8 inh – human USP8 deubiquitinase inhibition | 47,000 tested, 4.2% active | inhibition, % at 20 µM | purified USP8, Ub-rhodamine cleavage fluorescence, 30 min
Target sequence (P40818 whole entry, looked up): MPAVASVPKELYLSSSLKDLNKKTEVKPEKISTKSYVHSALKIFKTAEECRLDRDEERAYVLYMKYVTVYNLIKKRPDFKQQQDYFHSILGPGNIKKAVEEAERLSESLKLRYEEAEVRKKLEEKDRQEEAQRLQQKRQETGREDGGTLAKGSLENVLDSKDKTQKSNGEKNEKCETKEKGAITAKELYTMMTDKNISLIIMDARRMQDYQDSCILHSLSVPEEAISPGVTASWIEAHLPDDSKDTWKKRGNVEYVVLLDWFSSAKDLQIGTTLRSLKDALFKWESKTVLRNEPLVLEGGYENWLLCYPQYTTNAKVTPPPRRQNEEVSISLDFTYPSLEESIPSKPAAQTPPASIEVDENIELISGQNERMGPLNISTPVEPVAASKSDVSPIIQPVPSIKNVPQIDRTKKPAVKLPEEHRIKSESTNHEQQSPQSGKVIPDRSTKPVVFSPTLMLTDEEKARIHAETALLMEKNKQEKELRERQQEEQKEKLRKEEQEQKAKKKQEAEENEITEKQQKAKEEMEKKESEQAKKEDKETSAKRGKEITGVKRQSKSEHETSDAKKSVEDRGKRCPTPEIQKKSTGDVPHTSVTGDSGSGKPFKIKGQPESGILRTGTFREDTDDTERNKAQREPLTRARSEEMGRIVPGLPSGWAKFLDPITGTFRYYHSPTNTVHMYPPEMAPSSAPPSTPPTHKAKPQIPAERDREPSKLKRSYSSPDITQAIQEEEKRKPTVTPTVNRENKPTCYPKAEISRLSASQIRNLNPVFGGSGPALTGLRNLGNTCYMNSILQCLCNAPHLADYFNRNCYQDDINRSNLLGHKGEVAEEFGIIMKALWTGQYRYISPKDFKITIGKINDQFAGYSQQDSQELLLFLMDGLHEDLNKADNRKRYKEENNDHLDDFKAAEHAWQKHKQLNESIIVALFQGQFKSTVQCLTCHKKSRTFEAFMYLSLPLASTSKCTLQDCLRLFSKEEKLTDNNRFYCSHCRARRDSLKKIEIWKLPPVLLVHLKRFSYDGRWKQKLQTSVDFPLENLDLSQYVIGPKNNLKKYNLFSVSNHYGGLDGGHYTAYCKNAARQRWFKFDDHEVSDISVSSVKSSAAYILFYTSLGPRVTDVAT
USP30 block – human USP30 deubiquitinase inhibition; purified USP30, Ub-rhodamine cleavage fluorescence; Q70CQ3; inhibition, % at 25 µM; 47,000 tested, 5.3% active; AID 1645860
Numbers stand for hits; – = inactive; · = no result shown. Shown are actives, neighbours in structure and some others; about 13% of the full set was active somewhere. Rule as the data show it: active = inhibition above about 30%; inactive = the rest.

SMILES | USP28 block | USP17 inh | OTUD3 block | USP8 inh | USP30 block
CCN1CCN(c2nc(Nc3ccc(C)cc3C)c3nccnc3n2)CC1 | – | – | – | – | –
COc1ccc(C(=O)Nc2ccccc2C(=O)NC(Cc2ccc(O)cc2)C(=O)NNC(=O)Cc2ccc(OC)c(OC)c2)cc1 (configuration not stated) | – | 31 | – | – | 31
COc1cccc(-c2cc3n(C)c(C)c(CCC(=O)NCc4ccco4)c(=O)n3n2)c1 | – | – | – | 53 | –
NC(=O)c1nc(-c2ccc(OCc3ccccc3)cc2)nc2c1[nH]c(=O)n2-c1ccc2c(c1)OCO2 | – | – | – | 49.3 | –
NC(N)=NCCC(=O)N1CCc2nc3ccccc3n2C(Cc2ccccc2)C1 (configuration not stated) | – | – | – | – | –
CC(C)N1CCc2c(sc(NC(=O)CSc3ccc(Cl)cc3)c2C(N)=O)C1 | – | 50 | – | – | –
Cc1cccc2cc(CN(Cc3ccc4c(c3)OCO4)C(=O)NCc3ccccc3)c(=O)[nH]c12 | – | – | – | – | 36
COc1ccc(CNC(=O)Cn2c(=O)cc(-c3ccccc3)c3c(C)nn(-c4ccccc4)c32)cc1 | – | – | – | – | 31
Cc1ccc(C)c(NC(=O)COC(=O)C(Cc2c[nH]c3ccccc23)NC(=O)c2ccccc2Cl)c1 (configuration not stated) | – | – | – | – | –
O=C(Cn1ncc2c(N3CCCCCC3)ncnc21)NCc1ccccc1 | – | – | – | – | 70
Cc1nc(S/C(=C\c2ccc(OC(C)C)cc2)C(=O)O)n[nH]1 | – | – | – | – | –
COc1cc(OC)cc(-c2nnc3sc(-c4ccco4)nn23)c1 | – | – | – | – | –
O=C(CCCC(=O)c1ccccc1)Nc1ccc(F)cc1 | – | 56 | – | – | –
Cc1noc2nc(C)n(CC(=O)N(C)Cc3ccccc3)c(=O)c12 | – | – | – | – | –
COc1ccc(-c2cnc3ncnc(N)c3n2)cc1 | – | – | – | – | –
OC(c1ccccn1)c1c[nH]c2ccccc12 (configuration not stated) | – | – | – | – | –
Nc1ncc(-c2ccc(Cl)cc2)c(C2CCCN2)n1 (configuration not stated) | – | – | – | – | –
O=C1CC(c2nc3ccccc3n2CCOc2ccc(Cl)cc2)CN1c1ccccc1 (configuration not stated) | – | 66.3 | – | 86.7 | 72.4
COCCN(C1CCN(C)CC1)S(=O)(=O)c1ccc(NC(=O)c2cc(OC)c(OC)c(OC)c2)cc1 | – | – | – | – | –
CC(=O)N1CCC(c2cc(-c3cccc(C(=O)O)c3)nc(C)n2)CC1 | – | – | – | – | –
Cc1cc(C)cc(-n2ccn3c(CCC(=O)Nc4cccc(F)c4)nnc3c2=O)c1 | – | – | – | – | –
COc1cccc(-c2nc(C(N)=O)c3[nH]c(=O)n(-c4ccc5c(c4)OCO5)c3n2)c1O | – | – | – | 31.4 | –
Cc1cc(C)c(C#N)c(OCc2ccccc2Cl)n1 | – | – | – | – | –
O=C(Nc1ccc(N2CCOCC2)cc1)c1ccc(-c2ccc(N3CCCC3)nn2)cc1 | – | 51.2 | – | – | –
O=C(Nc1c(C(=O)Nc2cccc(Cl)c2)oc2ccccc12)c1ccc(F)cc1 | – | – | – | – | –
SMILES | USP28 block | USP17 inh | OTUD3 block | USP8 inh | USP30 block
CCN1C[C@@]23CN(C(=O)Cc4cccc(OC)c4)C[C@@H](C[C@@H]2S1(=O)=O)O3 | – | – | – | – | –
CC1CCN(c2nc3c(c(=O)[nH]2)CCN(Cc2cnn(C)c2)C3)CC1 | – | – | – | – | –
CCOC(=O)CSc1nc2nccnc2c(=O)n1Cc1ccccc1 | – | – | – | – | –
CCCNC(=O)CN1C(=O)c2ccccc2C1c1c[nH]c2ccccc12 (configuration not stated) | – | – | – | – | –
COc1ccc(CCC(=O)Nc2ncc(C)s2)cc1OC | 54 | – | – | – | –
Nc1c(-c2ccsc2)cnn1-c1ccccc1 | – | – | – | 56.6 | –
COc1ccc(C(=O)Nc2cccc(S(=O)(=O)NC3=NCCCCC3)c2)cc1 | 39.9 | – | – | – | –
Cc1[nH]n2c(=O)cc(Cc3ccccc3)nc2c1-c1ccccc1 | – | – | – | – | –
COc1ccccc1NC(=O)COc1cc(C)nc(-c2ccc(C)cc2)n1 | – | 56 | – | – | 62
Cc1cc2cc(CN(Cc3ccc4c(c3)OCO4)C(=O)Nc3ccccc3)c(=O)[nH]c2cc1C | – | – | – | – | –
Cc1ccc(-n2nc(C)c3c2NC(=O)[C@@H](NC(=O)c2ccccc2)[C@@H]3c2ccc(F)cc2)cc1 | 48 | – | – | – | –
Cc1ccc(OCc2nc3ccccc3n2C(C)c2ccccc2)cc1 (configuration not stated) | – | – | – | – | 34
CCOC(=O)c1cccc(NC(=O)Nc2cccn3nc(C)nc23)c1 | 83.1 | – | – | – | –
Cc1cc(C)c(C)c(Oc2coc3cc(O)ccc3c2=O)c1 | 34 | – | – | – | –
O=c1[nH]c(-c2ccncc2)nc2c1CCN(Cc1cccn1-c1cccnc1)C2 | – | – | – | 57.9 | –
Cc1nc(-c2noc3ccc(C(=O)NCc4ccncc4)cc23)cs1 | – | – | – | – | –
CC(C)n1cc2cc(C(=O)NC3CCN(Cc4ccccc4)CC3)sc2c1 | – | – | – | 51 | –
NC(=O)c1nc(-c2ccc(OCc3ccccc3)cc2)nc2c1[nH]c(=O)n2-c1ccccc1 | – | – | – | – | –
CCCn1c(C2CC(=O)N(c3cccc(C)c3)C2)nc2ccccc21 (configuration not stated) | – | – | – | – | –
Fc1cccc(-n2cc(-c3noc(-c4ccc[nH]4)n3)nn2)c1 | 46 | 43 | – | 35 | 77
COc1cc2c(cc1OC)-c1c(c(C(=O)O)nn1-c1ccc(F)cc1)C2 | – | – | – | – | –
CC1CCC2(CC1)NC(=O)N(CC(=O)N(c1ccccc1)C(C)C)C2=O (configuration not stated) | – | – | – | – | –
COc1ccc(CNC(=O)c2c(O)c3cccnc3n(-c3ccccc3)c2=O)cc1 | – | – | – | 84.1 | –
CCn1ccc2ccn(CC(=O)NCc3ccc4c(c3)OCO4)c(=O)c21 | – | – | – | – | –
O=C(c1ccc2c(c1)nnn2C1CCCC1)N1CCN(c2ccccc2)CC1 | – | – | – | – | –
O=C(Nc1ccc(Cn2cnc(-c3nc(-c4ccccc4)no3)c2)cc1)c1ccccc1F | – | · | – | 46.8 | 31.5
O=C(CCn1c(=O)c2ccccc2n(Cc2cccc([N+](=O)[O-])c2)c1=O)NCc1ccc2c(c1)OCO2 | – | – | – | – | –

High-throughput results deposited in PubChem BioAssay by Buhrlage Lab, Dana-Farber Cancer Institute and Novartis Institutes for BioMedical Research (Cambridge, Mass).
